Only some compounds are listed: those with a hit (about 0.31% of all), similar ones and a draw of the others.
TRPML1 inh – inhibitors of human TRPML1 channel | Q9GZU1 | TRPML1-inducible cells, Ca2+ dye fluorescence, FDSS; stronger effect = lower value; inhibition of EC80 agonist-evoked calcium signal | activity change, negative = inhibition, % (test concentration not listed) | 0.02% of 390,000 active | AID 624415; in the data active = activity change below about -50%; inconclusive = between about -30% and that limit;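 note: stimulus is agonist 54-4 at its EC80 concentration; % is set by controls: 0 for no effect and ±100 for the full control effect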
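Calcium fluorescence in TRPML1-DL cells induced overnight with Tet: a 110 s read after compound pin addition, then a 110 s antagonist read after challenge with 54-4 at 4 uM final (EC80).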
TRPV1 agonist – agonists of human vanilloid receptor 1 (TRPV1); Q8NER1; TRPV1-expressing cells, Fluo-8 calcium influx, agonist mode; activation, % at 8.33 µM; 0.19% of 320,000 active; AID 540275; in the data active = activation above about 80%; inconclusive = between about 30% and that limit; note: 0% is about no effect
Target sequence (Q8NER1 whole entry, looked up): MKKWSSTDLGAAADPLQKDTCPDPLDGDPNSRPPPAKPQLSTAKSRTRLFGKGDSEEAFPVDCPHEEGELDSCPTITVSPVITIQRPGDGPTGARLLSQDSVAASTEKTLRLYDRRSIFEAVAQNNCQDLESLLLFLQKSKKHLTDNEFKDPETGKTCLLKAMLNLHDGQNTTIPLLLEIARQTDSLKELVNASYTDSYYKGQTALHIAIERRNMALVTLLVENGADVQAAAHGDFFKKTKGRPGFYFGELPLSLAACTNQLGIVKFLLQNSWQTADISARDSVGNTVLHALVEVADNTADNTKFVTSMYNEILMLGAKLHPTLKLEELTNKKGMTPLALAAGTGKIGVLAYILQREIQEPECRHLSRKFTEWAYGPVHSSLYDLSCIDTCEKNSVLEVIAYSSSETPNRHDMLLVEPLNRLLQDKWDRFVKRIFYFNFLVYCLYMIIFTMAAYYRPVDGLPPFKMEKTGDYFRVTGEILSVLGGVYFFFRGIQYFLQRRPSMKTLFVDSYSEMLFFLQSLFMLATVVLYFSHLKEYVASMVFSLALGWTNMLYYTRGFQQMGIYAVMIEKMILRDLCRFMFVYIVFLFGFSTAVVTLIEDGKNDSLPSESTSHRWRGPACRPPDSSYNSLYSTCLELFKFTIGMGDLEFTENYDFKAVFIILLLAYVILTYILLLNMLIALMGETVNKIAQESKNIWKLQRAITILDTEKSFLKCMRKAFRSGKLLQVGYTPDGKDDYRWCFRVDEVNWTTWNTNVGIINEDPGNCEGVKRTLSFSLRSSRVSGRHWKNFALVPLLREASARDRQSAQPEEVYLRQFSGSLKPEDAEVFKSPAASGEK
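TRPV1-expressing cells were cultured overnight at 35.5C and loaded with Fluo-8 calcium dye for 40 to 90 min at room temperature. After a 10 s baseline, compound was added and calcium influx was read kinetically for 3 min (ex 480/em 520 nm).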
TRPML1 agonist – activates the human TRPML1 channel | activation, % (concentration not given with the values) | AID 624414 | TRPML1-expressing cells, Ca2+ dye fluorescence, FDSS | 0.12% of 410,000 active | Q9GZU1; in the data active = activation above about 50%; inconclusive = mostly about 30% to 49%; note: 0% is about no effect
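In this qHTS format, compounds were pin-transferred onto Ca8-dye-loaded TRPML1-DL cells induced with Tet overnight, and intracellular Ca2+ fluorescence was recorded kinetically for 110 s after a 10 s baseline. A subsequent 4uM final 54-4 (EC80) addition followed by a second 110 s read served as the antagonist phase.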
TRPV1 PAM – human TRPV1 potentiation; Q8NER1; TRPV1-expressing cells, Fluo-8 calcium influx, capsaicin EC20 potentiation; potentiation, % at 8.33 µM; 0.02% of 320,000 active; in the data active = potentiation above about 80%; inconclusive = between about 30% and that limit; note: 0% is about no effect
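Fluo-8 calcium influx in TRPV1-expressing cells, kinetic read (ex 480/em 520 nm). Compound added and read 3 min for agonist activity, followed by capsaicin at EC20 final and 2 min further read for enhancement.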
Active calls of the source: *; ? = inconclusive; / = no result shown.

SMILES	TRPML1 inh	TRPV1 agonist	TRPML1 agonist	TRPV1 PAM
CC(C)(C)c1ccc(C(=O)Nc2ccc(S(N)(=O)=O)cc2)cc1	-2.9	86.3*	-0.3	-2.4
Cn1ccc2c(N3CCCCC3)cc3c(c21)C1CCC3C1 (centres undefined)	-24.5	/	57.0*	/
Cc1ccc(NC(=O)c2ccc(S(=O)(=O)N3CCCC3)cc2)nc1	-0.2	86.4*	-0.5	5.2
COc1ccc(NC(=O)N2CCCC2)cc1OC	-9.8	-3.0	-0.2	9.5
COCCNC(=O)Cc1ccc(F)cc1	-4.9	-1.3	-0.2	8.5
CCOC(=O)N(C(=O)c1ccccc1)c1ccccc1	/	/	-0.2	/
CCN1CCc2c(sc(NC(=O)Nc3ccc(Cl)c(Cl)c3)c2C(N)=O)C1	-17.1	81.8*	80.8*	14.5
CCOC(=O)c1nc2sc3c(c2c(=O)n1C(C)C(=O)OCC)CCCC3 (centres undefined)	5.9	80.2*	2.4	7.7
CC(=O)c1ccc(C(=O)Nc2ccc3c(c2)C(=O)NC3=O)cc1	-10.2	9.4	-0.6	?
CCOC(=O)c1c(-c2ccccc2)oc2ccc(N(C(C)=O)S(=O)(=O)c3ccc(CC)cc3)cc12	4.2	/	-0.5	/
Cc1nc(Nc2ccc(Cl)cc2)c2oc3ccccc3c2n1	18.0	5.4	0.7	0.9
Nc1ccc2c(c1)Cc1cc([N+](=O)[O-])ccc1-2	-21.8	17.3	?	10.2
Cc1ccc(-c2nnc(Nc3cccc(O)c3)c3ccccc23)cc1S(=O)(=O)N1CCCCC1	2.9	/	1.0	/
CC(=NNC(=O)c1ccncc1)c1ccc2ccccc2c1O	-21.0	/	79.5*	/
Cc1nc2c(n1C1CCCCC1)C(=O)c1ccccc1C2=O	-4.4	-3.6	65.4*	-5.9
Clc1cccc[n+]1CCCCCC[n+]1ccccc1Cl	/	/	-0.6	/
Cc1cccc(S(=O)(=O)Nc2cc(Cl)ccc2N2CCOCC2)c1	-16.2	/	72.0*	/
O=C(Nc1ccc(N2CCCC2)cc1)c1cccc(Cl)c1Cl	-3.3	81.5*	-0.7	-27.0
Cn1cc(/C=C/c2ccc3ccccc3n2)c2ccccc21	/	/	8.6	/
CC1CCN(C(=O)/C=C/c2ccc(C(C)(C)C)cc2)CC1	-10.9	88.8*	2.7	-10.5
CC(C)CC1Nc2ncnc(N3CCCCC3)c2N(Cc2ccc(Br)cc2)C1=O (centres undefined)	13.4	81.6*	0.9	0.8
Cc1cccc(C)c1NC(=O)c1nc(SC(C)C)ncc1Cl	-7.1	/	2.0	/
COc1cc2c(NC3CCN(C(C)C)CC3)nc(N3CCCN(C)CC3)nc2cc1OCCOCCN1CCCC1	/	/	-0.4	/
COc1cc(/C=N/N2C(=O)CSC2=S)ccc1O	-15.4	-0.5	1.6	3.1
COc1cccc(NC(=O)c2ccc3c(c2)CCCC3)c1	5.4	?	0.2	-1.9
SMILES	TRPML1 inh	TRPV1 agonist	TRPML1 agonist	TRPV1 PAM
Cc1cc(N2CCC(C)CC2)c(F)cc1[N+](=O)[O-]	-6.1	3.8	1.5	-15.7
CCOC(=O)c1c(NC(=O)CCCOc2ccccc2C)sc2c1CCC(C)C2 (centres undefined)	3.9	/	-0.1	/
COc1ccc(NC(=O)N2CCN3CCCCC3C2)cc1OC (centres undefined)	-50.6*	/	0.8	/
CSC1=NSC2=NC(=O)/C(=C/c3coc4ccccc4c3=O)C(=N)N12	-10.2	?	77.3*	1.4
O=c1cc(N2CCCCC2)c(-c2ccccc2)nn1Cc1ccccc1	-8.0	81.0*	2.7	2.1
CC1=CC(C)(C)N(C(=O)CN2C(=O)c3ccccc3C2=O)c2ccc(C)cc21	-5.4	-0.8	61.4*	-9.2
Cc1cc(C)cc(OCC(=O)Nc2cccc3cccnc23)c1	-7.1	/	5.2	/
Cc1cc(C)n(Cc2ccc(Cl)cc2Cl)c(=O)c1S(=O)(=O)c1ccccc1	-2.6	-0.1	71.3*	-10.8
COc1ccc(C(=O)c2sc(Nc3cccc(OC)c3)c(C(=O)Nc3cccc(C)c3C)c2N)cc1	-19.8	2.2	60.7*	1.5
CCN1CCc2c(sc(NC(=O)c3ccc(S(=O)(=O)N(CC)c4ccccc4)cc3)c2C(N)=O)C1	-8.1	28.0	60.6*	1.5
Nc1ccc(-c2c3ccc(=O)cc-3oc3cc(O)ccc23)cc1C(=O)O	-10.5	93.3*	65.2*	-21.3
COCCN1C(=O)c2[nH]nc(-c3ccccc3O)c2C1c1ccc(OCc2ccccc2)c(OC)c1 (centres undefined)	73.4	-5.5	3.6	4.1
N#CC(C#N)=Cc1ccc(NC(=O)c2ccc(Br)cc2)cc1	48.5	113.4*	1.6	-12.9
Cc1ccc(CNC(=O)Cn2cc(S(=O)(=O)Cc3ccccc3Cl)c3ccccc32)cc1	-26.8	/	3.1	/
N#CC(C#N)=C1C=C2C=C(N3CCCCC3)CCC2CC1 (centres undefined)	-26.1	101.8*	108.8*	-0.3
Cc1cc(Oc2ccc(Cl)cc2Cl)nc(C#N)n1	/	/	-1.0	/
Cc1cc(N(C)C)cc(C)c1/C=C/c1cc[n+](C)c2ccccc12	/	/	-0.5	/
NC(=O)CCC(=O)N1CCCC(C(=O)c2ccc(C(F)(F)F)cc2)C1 (centres undefined)	-12.5	5.7	0.2	12.6
CC(=O)c1cccc(NC(=O)NC2CCCc3ccccc32)c1 (centres undefined)	-3.3	82.6*	0.7	3.6
COc1cc2cc(C)c3nnc(SCC(=O)Nc4cc(C)on4)n3c2cc1OC	-23.0	-8.6	-0.8	107.8*
Cc1ccc(NC(=O)c2sc3nc(C)nc(N4CCN(c5ccccn5)CC4)c3c2C)c(C)c1	-18.7	9.3	?	-10.6
Cc1ccc(NC(=O)c2ccc3c(c2)OCO3)cc1Cl	-6.1	82.8*	-1.3	-11.5
CCCCCCC[n+]1ccc(/C=C/c2c(C)[nH]c3ccccc23)cc1	/	/	57.1*	/
COc1ccc(OC)c(C(c2nnnn2CCc2ccccc2)N2CCN(c3ccccc3)CC2)c1 (centres undefined)	-11.2	21.6	50.8*	-1.8
CC(=O)c1cccc(NC(=O)c2ccc3c(c2)CCCC3)c1	-12.1	87.0*	0.2	-0.6
SMILES	TRPML1 inh	TRPV1 agonist	TRPML1 agonist	TRPV1 PAM
CCCCC1=CC2=CC(=O)C(C)(OC(=O)CC)C(=O)C2=CN1CCc1ccccn1 (centres undefined)	-53.7*	0.0	-0.1	-5.5
CCc1ccc(Nc2nnc(SC(C)C(=O)NC3CC3)s2)cc1 (centres undefined)	-13.6	/	1.1	/
CCC(C)(C)c1ccc(OCC(=O)Nc2ccncc2)cc1	14.3	89.9*	-0.4	-6.8
Cc1ccc(Cl)cc1N1CCN(C(=O)CCS(=O)(=O)c2cc(Br)cc3c2N(C(=O)C2CC2)CC3)CC1	3.8	/	0.8	/
COc1ccc(NC(=O)C(c2ccccc2)c2ccccc2)c(OC)c1	-1.7	/	0.0	/
Cc1ccc(S(=O)(=O)Nc2ccccc2N2CCOCC2)cc1	-8.8	6.4	64.5*	-2.9
Cc1ccc(/C=C2\SC(N3CCCC3)=NC2=O)cc1	/	?	/	1.8
O=C(Nc1ccc(Cl)c(Cl)c1)C1=Cc2ccccc2OC1	0.3	87.5*	0.7	5.2
O=C(NCc1ccc(F)cc1)C1CCCN(c2nc3ccsc3c(=O)s2)C1 (centres undefined)	0.8	83.0*	-0.2	-19.7
O=C(COc1ccccc1C(=O)Nc1ccccc1)Nc1cccc([N+](=O)[O-])c1	/	/	0.0	/

Compound activity from PubChem.
